The results in this text go back to PubChem BioAssay (NCATS).

Assay [1] addresses Glucocorticoid receptor (Homo sapiens) (UniProt P04150). As to the kind of experiment: qHTS assay for small molecule agonists of glucocorticoid receptor signaling (AID 588532; active means well fitted curve in the direction sought with a large enough effect in the signal ratio, with a control signal flat; the % refers to the signal ratio;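 further: 100% = dexamethasone at 0.1 µM and 0% = DMSO only wells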). Particulars: HeLa MMTV-bla, beta-lactamase ratio, agonist, 18 h; activation: stronger effect = higher value, percent of dexamethasone control, DMSO zero. The method in brief:
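HeLa GRE-bla reporter cells; 18 h compound exposure at 37 C; 2 h CCF4 loading at room temperature; fluorescence at 460 and 530 nm; EC50 by Hill equation.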
For orientation: Quantitative high-throughput screening tests each substance at several concentrations.

Assay [2] has as its target Peroxisome proliferator-activated receptor delta (Homo sapiens) (UniProt Q03181). In words: qHTS assay for small molecule agonists of peroxisome proliferator-activated receptor delta signaling (AID 588534).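 Further: 0% = DMSO basal wells and 100% = positive control agonist at 10 µM.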 The method in brief: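 Reporter cells were plated and held 5 hrs at 37 C before compounds were added. After 18 hrs at 37 C, CCF4 dye was loaded for 2 hrs at RT and fluorescence measured.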

The target in assay [3] is Vitamin D3 receptor (Homo sapiens) (UniProt P11473). In words: qHTS assay for small molecule agonists of vitamin D receptor signaling (AID 588543).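 Further: 0% = DMSO basal and 100% = reference agonist control.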 An outline of the steps: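 β-lactamase reporter, VDR-UAS-bla HEK293T, agonist mode. Cells plated 5 h at 37 °C, compound titration 16 h at 37 °C, CCF4 dye 2 h RT, ratio 460/530 nm. Hill fit → EC50, efficacy vs 50 nM 1α,25-(OH)2D3.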
Chain of Vitamin D3 receptor (Homo sapiens) (P11473 whole entry, looked up): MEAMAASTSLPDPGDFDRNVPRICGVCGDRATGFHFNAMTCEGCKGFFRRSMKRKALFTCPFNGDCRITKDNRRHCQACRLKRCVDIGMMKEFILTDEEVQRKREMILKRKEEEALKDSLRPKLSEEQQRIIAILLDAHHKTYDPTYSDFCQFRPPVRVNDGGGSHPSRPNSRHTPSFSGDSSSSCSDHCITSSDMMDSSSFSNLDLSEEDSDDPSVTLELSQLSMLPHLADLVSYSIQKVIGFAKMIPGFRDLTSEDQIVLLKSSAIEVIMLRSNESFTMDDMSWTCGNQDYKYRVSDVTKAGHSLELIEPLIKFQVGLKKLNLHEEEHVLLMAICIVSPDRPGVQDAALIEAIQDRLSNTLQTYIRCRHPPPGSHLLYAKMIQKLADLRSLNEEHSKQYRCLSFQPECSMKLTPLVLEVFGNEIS

Assay [4] concerns the target Thyroid hormone receptor beta (Homo sapiens) (UniProt P10828). In words: qHTS assay for small molecule agonists of thyroid hormone receptor beta signaling (AID 588545).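 Further: 0% = DMSO only and 100% = 10 nM T3.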 The method in brief: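 Compounds were tested as agonists in TR-UAS-bla-GripTite HEK 293 cells. After 18 hrs at 37 C, CCF4 substrate was added and fluorescence read after 2 hrs at room temperature.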
Assay [5] is described as follows: qHTS assay for small molecule antagonists of retinoid X receptor alpha signaling (AID 588546; active means well fitted inhibition curve with a large enough effect in the signal ratio, with a control signal flat, not every such curve was filed as active; the % refers to the signal ratio; further: potency means the concentration at half of the fitted maximal effect;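 on max response: cells stimulated with 9-cis-retinoic acid as agonist; on the % scale 0 is the no-effect control and ±100 the full control effect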). Particulars: HEK293T RXRa-UAS-bla, beta-lactamase ratio, antagonist mode; measured here: W530 green channel, cytotoxicity proxy. An outline of the steps: (§1)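 Beta-lactamase reporter inhibition, read as CCF4 fluorescence ratio (ex 405, em 460/530 nm) after 2 h at RT. HEK293T UAS-bla cells, 2500/well, were stimulated with 9-cis-RA at 500 or 100 nM final alongside test compound for 18 h at 37 C.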

In assay [6] the target is Retinoic acid receptor RXR-alpha (Homo sapiens) (UniProt P19793). The assay is described as above. Particulars: HEK293T RXRa-UAS-bla, beta-lactamase ratio, antagonist mode. The method in brief:
as §1

Assay [7] addresses Thyroid hormone receptor beta (Homo sapiens) (UniProt P10828). In words: qHTS assay for small molecule antagonists of thyroid hormone receptor beta signaling (AID 588547; active means well fitted inhibition curve with a large enough effect in the signal ratio, with a control signal flat, not every such curve was filed as active; the % refers to the signal ratio;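 further: cells stimulated with 0.4 nM T3 agonist during compound exposure; series mostly up to about 77 µM; on the % scale 0 is the no-effect control and ±100 the full control effect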). Particulars: TR-UAS-bla HEK293, beta-lactamase ratio, antagonist mode, 18 h. An outline of the steps:
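TR-UAS-bla GripTite HEK293 cells in 2% charcoal/dextran FBS medium; compounds 0.59 nM to 92 uM with T3 at 0.4nM final, 18 h at 37 C. Beta-lactamase read by CCF4 fluorescence (460/530 nm); Hill fits gave IC50 and efficacy.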

The nature of assay [8]: qHTS assay for small molecule activators of the p53 signaling pathway (AID 651743; active means well fitted activation curve with a large enough effect in the signal ratio, not every such curve was filed as active; the % refers to the signal ratio; further: series mostly up to about 92 µM; % of control where 0% means no effect). Particulars: HCT-116 p53RE-bla, beta-lactamase FRET ratio, 16 h; activation: stronger effect = higher value. An outline of the steps:
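HCT-116 p53RE-bla, 4,000 cells/well; 5 h settle; cpd/DMSO 16 h, 37 C; LiveBLAzer B/G 2 h RT; fluorescence intensity.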

Assay [9] can be described thus: qHTS assay for small molecule agonists of the antioxidant response element (ARE) signaling pathway measured by Nrf2-dependant transcriptional activity (AID 720636; active means well fitted curve in the direction sought with a large enough effect in the repeat runs; an effect the other way counts as inactive or inconclusive; further: potency means the concentration at half of the fitted maximal effect;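 on activation: HepG2 cells with an ARE-driven luciferase reporter; % of control where 0% means no effect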). An outline of the steps:
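We exposed ARE-luc HepG2 cells, seeded in assay medium with 1% dialyzed FBS and allowed 6 hr to adhere, to test compounds overnight (16 hr, 37 C) before measuring luciferase with ONE-Glo.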

Assay [10] can be described thus: qHTS assay for small molecule agonists of the antioxidant response element (ARE) signaling pathway measured by Nrf2-dependant transcriptional activity - cell viability counter screen (AID 720653; active means well fitted curve in the direction sought with a large enough effect in the repeat runs; an effect the other way counts as inactive or inconclusive; further: potency means the concentration at half of the fitted maximal effect; on max response: on the % scale 0 is the no-effect control and ±100 the full control effect). The settings on record: ARE-bla HepG2 viability, CellTiter-Glo ATP luminescence, 16 h; max response: stronger effect = lower value. An outline of the steps: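 ARE-bla HepG2 cells treated with compounds for 16 h at 37C; this counter screen measures viability as intracellular ATP by CellTiter-Glo luminescence after 30 min at room temperature.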

Assay [11] is described as follows: qHTS assay for cell viability of the p53RE-bla HCT-116 cell line (AID 743292; active means well fitted curve in the direction sought with a large enough effect; an effect the other way counts as inactive or inconclusive; further: on the % scale 0 is the no-effect control and ±100 the full control effect; nearly all actives have a fitted effect of over 55% in size). An outline of the steps:
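In this qHTS counter-screen, metabolically competent p53RE-bla HCT-116 cells were counted via their ATP content. Compounds were applied for 16 h at 37 C and luciferase-coupled luminescence was measured.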

A short description of assay [12]: qHTS assay for small molecule antagonists of peroxisome proliferator-activated receptor delta signaling (AID 588535).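 Further: cells co-treated with a PPAR-delta agonist as stimulator during compound exposure.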 Particulars: HEK293T PPARd-UAS-bla, beta-lactamase FRET ratio, 18 h; 460 nm channel. The method in brief: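 Cells were seeded at 4000 per well in assay medium containing 2% charcoal/dextran FBS and held 5 hrs at 37 C. Compounds were then added for 18 hrs. CCF4 substrate was applied for 2 hrs at room temperature before fluorescence reading.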

In assay [13] the target is Peroxisome proliferator-activated receptor gamma (Homo sapiens) (UniProt P37231). In words: qHTS assay for small molecule agonists of peroxisome proliferator-activated receptor gamma signaling (AID 588536; active means well fitted curve in the direction sought with a large enough effect in the signal ratio, with a control signal flat, not every such curve was filed as active; the % refers to the signal ratio; further: potency means the concentration at half of the fitted maximal effect;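 on activation: 0% = DMSO basal wells and 100% = rosiglitazone at 2 µM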). The method in brief:
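GeneBLAzer PPAR-gamma-UAS-bla HEK293 cells in 1% charcoal/dextran-treated FBS medium were treated 16 h at 37 C with compounds. Beta-lactamase activity was read by CCF4 ratio (460/530 nm). Response was normalized to 2 uM rosiglitazone (100%) and DMSO, then Hill-fitted for EC50 and efficacy.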

For assay [14] the target is unchanged. In words: qHTS assay for small molecule antagonists of peroxisome proliferator-activated receptor gamma signaling (AID 588537; active means well fitted inhibition curve with a large enough effect in the signal ratio, with a control signal flat, not every such curve was filed as active; the % refers to the signal ratio;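 further: reporter cells co-stimulated with 50 nM rosiglitazone agonist during compound treatment; % of control where 0% means no effect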). An outline of the steps: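 Step one: plate 3000 HEK293 UAS-bla cells per well in medium with 1% stripped serum and hold 6-6.5 h at 37 C. Step two: add compound and 50 nM agonist for 16 h. Step three: CCF4 loading, fluorescence read.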

Assay [15] addresses Vitamin D3 receptor (Homo sapiens) (UniProt P11473). As to the kind of experiment: qHTS assay for small molecule antagonists of vitamin D receptor signaling (AID 588541). Further: potency means the concentration at half of the fitted maximal effect. The method in brief: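 VDR-UAS-bla HEK293T cells in 2% charcoal-stripped FBS were stimulated with 1-alpha,25-dihydroxyvitamin D3 (3 nM final) plus compound for 16 h at 37 C. The beta-lactamase CCF4 readout was normalized to 50 nM agonist and DMSO, and Hill fits gave IC50.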

Assay [16] addresses Retinoic acid receptor RXR-alpha (Homo sapiens) (UniProt P19793). As to the kind of experiment: qHTS assay for small molecule agonists of retinoid X receptor alpha signaling (AID 588544).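 Further: 0% = DMSO basal wells and 100% = reference agonist.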
Assay [17] in a line: qHTS assay for environmental chemicals that activate the Aryl hydrocarbon Receptor (AhR) signaling pathway (AID 651777; active means well fitted curve in the direction sought with a large enough effect; an effect the other way counts as inactive or inconclusive; further: % of control where 0% means no effect; nearly all actives have a fitted effect of over 15% in size). The settings on record: 1A2-DRE human hepatoma cells, luciferase, 24 h; activation: stronger effect = higher value. An outline of the steps:
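Induction of CYP1A2 transcription through AhR is detected by luciferase in 1A2-DRE hepatoma cells. Compounds or DMSO act for 24 hr at 37 C before a 30 min One-Glo step at room temperature.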

Assay [18] addresses Peroxisome proliferator-activated receptor alpha (Homo sapiens) (UniProt Q07869). In words: qHTS assay for small molecule agonists of the peroxisome proliferator-activated receptor alpha (PPARalpha) signaling pathway (AID 651778; active means well fitted curve in the direction sought with a large enough effect; an effect the other way counts as inactive or inconclusive; further: % of control where 0% means no effect). Particulars: PathHunter PPARalpha complementation, chemiluminescence, 6 h; max response: stronger effect = higher value. The method in brief:
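Enzyme-fragment complementation assay in which ligand-bound PPARalpha translocates and forms an active enzyme that generates chemiluminescence. Cells were plated overnight, exposed to compound for 6 hr at 37 C, and then given detection reagent for 60 min at room temperature.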

Assay [19] is described as follows: qHTS assay for cell viability of HEK293 cells (AID 743288; active means well fitted curve in the direction sought with a large enough effect; an effect the other way counts as inactive or inconclusive; further: nearly all actives have a fitted effect of over 50% in size; further: potency means the concentration at half of the fitted maximal effect; on max response: on the % scale 0 is the no-effect control and ±100 the full control effect). The settings on record: ATP luminescence (CellTiter-Glo), 18 h; max response: stronger effect = lower value. An outline of the steps:
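Environmental chemicals tested in qHTS format against parental HEK293 cells; 18 h treatment, 37 C; read-out ATP luminescence (CellTiter-Glo), 30 min RT development.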

Assay [20] addresses Nuclear receptor subfamily 1 group I member 2 (Rattus norvegicus) (UniProt Q9R1A7). In words: qHTS assay for small molecule activators of the rat pregnane X receptor (rPXR) signaling pathway (AID 651751; call rule not given here; further: 0% is about no effect). Particulars: rPXR reporter cells, luciferase (One-Glo), 24 h.

Molecules are shown by their SMILES. Several values for one entry are separate records, joined by “and”; a condition that tells them apart may be missing. Equal entries are not always repeated. Results filed as inconclusive are left out. Activity calls are given as the source filed them. Unless noted, the call rests on the fitted dose curve.

Chain of Nuclear receptor subfamily 1 group I member 2 (Rattus norvegicus) (Q9R1A7 whole entry, looked up): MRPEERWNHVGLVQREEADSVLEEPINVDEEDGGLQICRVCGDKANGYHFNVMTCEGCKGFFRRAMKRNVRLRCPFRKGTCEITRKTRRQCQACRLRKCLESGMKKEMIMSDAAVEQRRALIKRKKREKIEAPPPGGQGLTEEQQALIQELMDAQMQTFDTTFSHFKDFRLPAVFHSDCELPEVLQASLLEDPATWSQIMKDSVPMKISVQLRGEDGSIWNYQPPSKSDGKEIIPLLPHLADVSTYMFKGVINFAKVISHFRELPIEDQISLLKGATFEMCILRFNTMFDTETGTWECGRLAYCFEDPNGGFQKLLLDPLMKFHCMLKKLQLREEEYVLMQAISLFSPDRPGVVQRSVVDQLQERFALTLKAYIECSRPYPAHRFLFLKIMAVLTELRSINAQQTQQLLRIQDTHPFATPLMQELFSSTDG
Chain of Glucocorticoid receptor (Homo sapiens) (P04150 whole entry, looked up): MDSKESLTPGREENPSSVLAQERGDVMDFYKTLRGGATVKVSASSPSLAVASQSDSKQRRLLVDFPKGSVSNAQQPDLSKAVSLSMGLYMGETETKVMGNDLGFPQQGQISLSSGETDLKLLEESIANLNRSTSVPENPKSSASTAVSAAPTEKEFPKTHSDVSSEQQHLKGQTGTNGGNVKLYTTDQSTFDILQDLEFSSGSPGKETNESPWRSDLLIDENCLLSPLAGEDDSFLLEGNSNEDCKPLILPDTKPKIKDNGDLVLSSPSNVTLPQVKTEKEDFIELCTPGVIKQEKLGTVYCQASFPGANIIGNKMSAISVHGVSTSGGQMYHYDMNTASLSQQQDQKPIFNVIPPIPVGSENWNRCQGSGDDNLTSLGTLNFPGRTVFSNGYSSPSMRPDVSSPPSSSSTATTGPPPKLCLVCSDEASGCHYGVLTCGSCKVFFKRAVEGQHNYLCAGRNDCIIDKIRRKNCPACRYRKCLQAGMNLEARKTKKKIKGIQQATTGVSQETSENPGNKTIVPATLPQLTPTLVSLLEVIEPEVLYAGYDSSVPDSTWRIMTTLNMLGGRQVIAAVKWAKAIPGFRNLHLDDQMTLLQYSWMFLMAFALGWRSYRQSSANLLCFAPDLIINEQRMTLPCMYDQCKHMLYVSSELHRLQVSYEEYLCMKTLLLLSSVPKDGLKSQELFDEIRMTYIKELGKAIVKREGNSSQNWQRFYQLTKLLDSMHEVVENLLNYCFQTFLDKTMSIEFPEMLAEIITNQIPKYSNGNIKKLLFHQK
Chain of Peroxisome proliferator-activated receptor gamma (Homo sapiens) (P37231 whole entry, looked up): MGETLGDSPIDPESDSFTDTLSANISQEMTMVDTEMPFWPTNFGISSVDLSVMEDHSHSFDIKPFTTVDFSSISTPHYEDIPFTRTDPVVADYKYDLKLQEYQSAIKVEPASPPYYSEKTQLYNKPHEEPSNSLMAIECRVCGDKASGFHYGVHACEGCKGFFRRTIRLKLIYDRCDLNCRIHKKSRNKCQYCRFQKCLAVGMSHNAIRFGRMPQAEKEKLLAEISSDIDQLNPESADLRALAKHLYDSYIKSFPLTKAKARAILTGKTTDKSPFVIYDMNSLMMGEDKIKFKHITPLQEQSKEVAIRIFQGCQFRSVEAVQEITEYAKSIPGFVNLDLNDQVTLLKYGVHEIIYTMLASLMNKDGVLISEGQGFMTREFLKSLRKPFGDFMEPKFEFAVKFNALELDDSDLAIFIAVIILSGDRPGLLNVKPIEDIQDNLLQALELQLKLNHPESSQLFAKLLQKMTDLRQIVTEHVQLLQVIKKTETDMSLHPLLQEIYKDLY
Chain of Peroxisome proliferator-activated receptor alpha (Homo sapiens) (Q07869 whole entry, looked up, the tested form may be a part): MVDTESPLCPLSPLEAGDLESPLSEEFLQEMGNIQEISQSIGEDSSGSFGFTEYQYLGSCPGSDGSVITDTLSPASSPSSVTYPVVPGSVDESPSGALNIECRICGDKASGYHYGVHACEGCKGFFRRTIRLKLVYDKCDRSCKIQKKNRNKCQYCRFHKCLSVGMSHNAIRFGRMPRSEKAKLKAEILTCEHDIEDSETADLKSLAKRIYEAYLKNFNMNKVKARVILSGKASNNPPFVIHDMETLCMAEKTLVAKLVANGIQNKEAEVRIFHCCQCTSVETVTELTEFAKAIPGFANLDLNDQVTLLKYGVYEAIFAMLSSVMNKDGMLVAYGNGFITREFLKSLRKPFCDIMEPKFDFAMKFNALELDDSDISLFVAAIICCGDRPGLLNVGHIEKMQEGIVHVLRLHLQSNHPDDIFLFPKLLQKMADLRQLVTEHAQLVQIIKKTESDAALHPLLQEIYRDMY
Chain of Thyroid hormone receptor beta (Homo sapiens) (P10828 whole entry, looked up): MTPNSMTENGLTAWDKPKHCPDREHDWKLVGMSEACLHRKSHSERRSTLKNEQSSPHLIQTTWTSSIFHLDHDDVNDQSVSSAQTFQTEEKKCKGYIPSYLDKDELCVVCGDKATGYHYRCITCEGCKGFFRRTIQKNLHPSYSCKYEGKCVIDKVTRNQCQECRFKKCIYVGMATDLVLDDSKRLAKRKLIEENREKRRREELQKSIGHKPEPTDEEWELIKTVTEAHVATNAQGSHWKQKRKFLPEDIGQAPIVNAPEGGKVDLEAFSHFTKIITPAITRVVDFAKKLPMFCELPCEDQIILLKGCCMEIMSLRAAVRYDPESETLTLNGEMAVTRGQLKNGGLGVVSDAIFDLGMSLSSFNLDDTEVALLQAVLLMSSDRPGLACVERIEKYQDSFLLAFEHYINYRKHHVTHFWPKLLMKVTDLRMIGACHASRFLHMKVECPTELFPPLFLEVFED
Chain of Peroxisome proliferator-activated receptor delta (Homo sapiens) (Q03181 whole entry, looked up): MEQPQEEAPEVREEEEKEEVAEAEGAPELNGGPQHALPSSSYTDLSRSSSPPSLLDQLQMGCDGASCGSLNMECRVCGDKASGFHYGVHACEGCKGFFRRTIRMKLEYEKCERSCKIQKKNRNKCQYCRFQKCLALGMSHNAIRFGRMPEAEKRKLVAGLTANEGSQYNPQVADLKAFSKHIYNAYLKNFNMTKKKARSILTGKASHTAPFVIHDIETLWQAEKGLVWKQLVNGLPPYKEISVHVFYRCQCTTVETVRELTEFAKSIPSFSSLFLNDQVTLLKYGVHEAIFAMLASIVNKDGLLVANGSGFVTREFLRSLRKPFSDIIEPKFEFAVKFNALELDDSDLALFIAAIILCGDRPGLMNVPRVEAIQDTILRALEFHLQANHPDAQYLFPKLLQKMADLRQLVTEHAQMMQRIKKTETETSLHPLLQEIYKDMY
Chain of Retinoic acid receptor RXR-alpha (Homo sapiens) (P19793 whole entry, looked up): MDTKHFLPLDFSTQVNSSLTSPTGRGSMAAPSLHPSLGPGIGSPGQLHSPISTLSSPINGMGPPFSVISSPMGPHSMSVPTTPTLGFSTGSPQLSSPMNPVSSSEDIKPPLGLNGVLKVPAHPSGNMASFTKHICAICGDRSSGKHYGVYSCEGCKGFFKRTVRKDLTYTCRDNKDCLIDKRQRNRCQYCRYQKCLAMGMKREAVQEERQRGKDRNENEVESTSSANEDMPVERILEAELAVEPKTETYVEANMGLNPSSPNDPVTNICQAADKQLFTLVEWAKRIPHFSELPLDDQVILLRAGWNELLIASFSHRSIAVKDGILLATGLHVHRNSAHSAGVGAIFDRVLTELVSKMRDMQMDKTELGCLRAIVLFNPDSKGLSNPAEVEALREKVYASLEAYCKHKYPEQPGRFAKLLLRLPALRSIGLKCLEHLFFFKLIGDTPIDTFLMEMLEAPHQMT

With `CC(C)(C)[C@@H](O)/C(=C\c1ccc(Cl)cc1Cl)n1cncn1`, the activation in [1] is -11.9% (inactive); in assay [8], -3.2% (inactive). Moreover, the outcome in [2] and in [3] was inactive. Also, the Potency entry in [4], in assay [9] and in assay [11] was “inactive” each time. Also, the max response is 18.6% in assay [5] and 6.93% (inactive) in [10]. Further, the Potency in [6] was 44.7 µM (active). Also, in assay [7], the activity change % (negative = inhibition) is -11.6% (inactive).

Turning to `COP(=O)(OC)OC(Br)C(Cl)(Cl)Br` (configuration not stated), the activation in assay [1] was -8% (inactive). Further, the result in [2] and in assay [3] was inactive. Besides, the max response is -79.2% in [12] and -24% (inactive) in assay [10]. The Potency was 22.4 µM (active) in assay [13], 44.7 µM (active) in assay [15] and 68.6 µM (active) in [9]. Also, the Potency entry in assay [14], in assay [4] and in [11] was “inactive” in each case. Also, the activity change % (negative = inhibition) in assay [7] was -62.2% (inactive).

With `CNC(=O)Oc1cccc(N=CN(C)C)c1`, the molecule was called inactive in [2] and in assay [3]. Besides, the max response was 16.5% in [12]; -11.7% in [5]; 10.6% (inactive) in [6]; 2.04% (inactive) in assay [18]; -21.4% (inactive) in assay [10]; -9.91% (inactive) in [19]. Further, the max response in [20] is -4.82% (inactive). The Potency result in [13], in [14], in assay [15], in [16], in [4] and in assay [9] was “inactive” in each case. In addition, the activity change % (negative = inhibition) in assay [7] is 4.27% (inactive). Further, the figures for the activation in assay [8] and in assay [17] were -4.39% (inactive) and 0.739% (inactive), respectively.

On to `O=[N+]([O-])c1ccc(Cl)c([N+](=O)[O-])c1`, for which the figures for the activation in assay [1] and in assay [17] were 0.437% (inactive) and -11.5% (inactive), respectively. For the same molecule, in [2], the molecule was called inactive. In addition, the Potency result in assay [14] and in assay [9] was “inactive” each time. The max response is -3.79% (inactive) in assay [18] and -13.5% (inactive) in assay [20]. The Potency was 44.7 µM (active) in [10] and 50.1 µM (active) in assay [19].

`O=C(O)C(F)(F)C(F)(F)C(F)(F)C(F)(F)C(F)(F)C(F)(F)C(F)(F)C(F)(F)F`: the activation is -0.386% (inactive) and 5.13% (inactive) in [1]; 1.7% (inactive) in assay [8]; 2.07% (inactive) and 1.12% (inactive) in [17]. Further, the outcome in assay [2] and in assay [3] was inactive. Moreover, the max response in [12] was -4.97% and -33.9%; in assay [5], -12.8% and -2.74%; in [6] it was 2.77% (inactive) and -39.3% (inactive); in assay [18] it was -1.46% (inactive) and 5.33% (inactive); in assay [10], 4.68% (inactive) and -1.78% (inactive); in [19] it was -7.25% (inactive) and -13% (inactive). Also, in assay [20], the max response was 1.17% (inactive) and 2.66% (inactive). Also, the Potency result in [13], in assay [14], in assay [15], in [16], in [4] and in assay [9] was “inactive” throughout. Also, the Potency result in assay [11] was “inactive”. In assay [7], the activity change % (negative = inhibition) was 1.6% (inactive) and 0.325% (inactive).

`CC(C)=CC1[C@H](C(=O)OCc2cccc(Oc3ccccc3)c2)C1(C)C` (some centres not stated): the activation in assay [1] is 1.86% (inactive); in assay [8], -1.37% (inactive); in [17], -0.0338% (inactive). Also, the outcome in assay [2] and in assay [3] was inactive. The max response was 26% in [12]; -13.6% in assay [5]; 3.36% (inactive) in assay [6]; -1.72% (inactive) in assay [18]; -3.94% (inactive) in [10]; -10.6% (inactive) in [19]. Moreover, the Potency entry in assay [15], in [16], in [4], in assay [9] and in assay [11] was “inactive” each time. Besides, the activity change % (negative = inhibition) in assay [7] is 2.1% (inactive).

For `Cc1[nH]c(=O)n(C(C)(C)C)c(=O)c1Cl`, the Potency entry in assay [13], in assay [14], in [16], in assay [9] and in [11] was “inactive” throughout. Besides, the activity change % (negative = inhibition) in [7] was 8.21% (inactive). Further, the activation in assay [17] was 0.775% (inactive). In addition, the max response is -1.56% (inactive) in assay [18], 0.82% (inactive) in assay [10] and 0.145% (inactive) in [20].
